# Screen size: about 52,000 compounds; about 4,300 (8.3%) were called active. This is one part of a sample in which actives are shown more often than they occur. Cut-off read from the data, not from the text of the source: active = survival mostly below about 52% (no sharp cut-off); inactive = mostly above about 56%.
# Test system: DeltatarO mutant
# Experiment: growth inhibition of S. aureus wild type versus tarO mutant, primary screen, teichoic acid synthesis inhibitors, RN4220, OD600 (AID 463173)
# Conditions: OD600, 18 h, stronger effect = lower value, screened at 18.75 µg/mL (by protocol)
row,SMILES,survival
1,CCCCNC(=O)CSC1=Nc2ccccc2C2=NC(CCC(=O)NCc3ccccc3OC)C(=O)N12 (stereo not given),0% (active)
2,CCOC(=O)c1noc2nc(C)n(CC(=O)Nc3cccc(OC)c3)c(=O)c12,108% (inactive)
3,Cc1ccc(NC(=O)C(=O)NCCc2csc3nc(-c4ccccc4C)nn23)cc1Cl,86% (inactive)
4,CCOC(=O)CCc1c(C)nc2c(-c3ccccc3)c(C)[nH]n2c1=O,87% (inactive)
5,O=C(CN1C(=O)COc2ccc(S(=O)(=O)N3CCOCC3)cc21)N1CCN(c2ccc(Cl)cc2)CC1,92% (inactive)
6,COc1ccc(-c2noc(CSc3nnc(C)n3-c3ccc(OC)cc3)n2)cc1,77% (inactive)
7,Cc1ccccc1NC(=O)c1cc2c(-c3ccccc3)nn(-c3ccccc3)c2s1,57% (inactive)
8,Cn1c(-c2ccccc2)cnc1NC(=O)c1ccc(F)cc1,81% (inactive)
9,Cc1c(Cl)cccc1NC(=O)c1ccc2snnc2c1,126% (inactive)
10,O=S(=O)(Nc1ccc(F)cc1F)c1ccc(Br)s1,22% (active)
11,CCOC(=O)/C(C)=C1\NC(C)(C)Cc2ccccc21,92% (inactive)
12,O=C(O)CSc1nc2c(c(C(F)(F)F)n1)CCc1ccccc1-2,96% (inactive)
13,CC(=O)O/N=C1/CC(C)(C)Cc2onc(C)c21,76% (inactive)
14,COC(=O)c1sc2cccc(F)c2c1S(=O)(=O)Nc1cc(OC)cc(OC)c1,8% (active)
15,COc1nc(N2CCCCCC2)nc(N2CCCCCC2)n1,66% (inactive)
16,Cc1cc(-c2ccc(C)c(S(=O)(=O)N(Cc3cccs3)C(C)C)c2)on1,65% (inactive)
17,CCC(=O)N1CCc2cc(Br)cc(S(=O)(=O)CCC(=O)NCCc3ccccc3)c21,91% (inactive)
18,COc1ccc(C)cc1NC(=O)N(C(C)C)C1CCN(C(C)=O)CC1,75% (inactive)
19,Cc1ccc(N2CCN(Cc3nnc(-c4ccccc4F)o3)CC2)c(C)c1,22% (active)
20,Nc1nnc(CCC(CCc2nnc(N)s2)(CCc2nnc(N)s2)C(=O)c2ccccc2)s1,92% (inactive)
21,CC(C)NC(=O)C1CCN(Cc2ccccc2Cl)CC1,92% (inactive)
22,CCC1(C)CC(=O)c2c(ccc3oc(C(=O)Nc4ccc(C(C)=O)cc4)c(C)c23)O1 (stereo not given),78% (inactive)
23,COc1ccc(OC)c(CNC(=O)c2c3c(nc4ccccc24)C(=O)N(C2CCCCC2)C3)c1,93% (inactive)
24,Cc1ccc(NC(=O)CCCn2c(=O)c3cccn3c3cccnc32)cc1C,79% (inactive)
25,CC1CCc2nc(NC(=O)COc3ccc(C(C)(C)C)cc3)sc2C1 (stereo not given),80% (inactive)

row,SMILES,survival
1,CCOC(=O)c1c(NC(=O)COc2cc(C)ccc2C(C)C)sc(C)c1C,63% (inactive)
2,Cc1ccc(-c2[nH]c3ccccc3c2SCCNC(=O)c2ccc(S(=O)(=O)N(C)C)cc2)cc1,105% (inactive)
3,CCOc1ccc(CNC(=O)CSc2c3c(nc4ccc(Cl)cc24)CCCC3)cc1,70% (inactive)
4,CCCc1cc(=O)oc2cc(C)c3c(-c4cccc(OC)c4)coc3c12,67% (inactive)
5,CN(CC(=O)Nc1cccc(C(F)(F)F)c1)S(=O)(=O)c1ccc2[nH]c3c(c2c1)CCCC3,94% (inactive)
6,O=C1CC(c2c(Cl)cccc2Cl)c2c(ccc3ccccc23)N1 (stereo not given),73% (inactive)
7,Cc1nc2ccn(Cc3cccs3)c(=O)c2cc1C(=O)N1CCN(c2ccc(F)cc2)CC1,131% (inactive)
8,Cc1ccc(OCc2nc(C#N)c(NCCc3ccccc3)o2)cc1,35% (active)
9,Cc1cc(C)cc(OCCCn2c(CCNC(=O)C3CCCCC3)nc3ccccc32)c1,35% (inactive)
10,COc1ccc(N2CC(NC(=O)C(c3ccccc3)c3ccccc3)CC2=O)cc1OC (stereo not given),90% (inactive)
11,CCOC(=O)c1c(NC(=O)/C=C/c2ccc(OC)cc2)sc2c1CCC(C)C2 (stereo not given),23% (active)
12,COc1ccc(CC(=O)N2CC(=O)Nc3ccc(Br)cc3C2c2ccc(F)cc2)cc1OC (stereo not given),175% (inactive)
13,CC(=O)c1ccc(NC(=O)C(C)n2nc(-c3ccccc3)ccc2=O)cc1 (stereo not given),32% (active)
14,COc1ccccc1CCNC(=O)C1CCN(c2nc3ccccc3nc2C(F)(F)F)CC1,117% (inactive)
15,Cc1cc(=O)[nH]c(SCC(=O)OCc2ccccc2)c1C#N,102% (inactive)
16,Cc1ccc(NC(=O)C(=O)NCC(c2cccnc2)N2CCc3ccccc32)cc1Cl (stereo not given),97% (inactive)
17,CCN(CC)c1ccc(C=C2C(=O)OC3(CCCC3)OC2=O)cc1,83% (inactive)
18,Cc1cccc(CNC(=O)C2CCN(c3nn4cc(-c5ccc(F)cc5)nc4s3)CC2)c1,47% (active)
19,CC(C(=O)NCCSCc1cccc(Cl)c1)N(c1ccccc1)S(C)(=O)=O (stereo not given),61% (inactive)
20,Cc1ccc(-c2nnn(CC(=O)NC(C)C)n2)cc1,83% (inactive)
21,COc1ccc(CCNC(=O)CCc2c(C)nc3c(c(C)nn3-c3ccccc3)c2C)c(OC)c1,53% (active)
22,CCc1ccc(NCc2cc3cc4c(cc3n(CC(=O)Nc3ccc(C)cc3)c2=O)OCO4)cc1,89% (inactive)
23,Cc1ccc(OCCn2c(C3CC(=O)N(Cc4ccc(F)cc4)C3)nc3ccccc32)c(C)c1 (stereo not given),3% (active)
24,CCOC(=O)c1ccc2c(c1)N(C(CC)C(=O)Nc1ccccc1OC)C(=O)c1ccccc1S2 (stereo not given),101% (inactive)
25,CCCCn1c(-c2ccc(S(=O)(=O)N3CCOCC3)cc2)csc1=Nc1ccccc1,48% (active)

# Source: PubChem BioAssay AID463173 (ICCB-Longwood Screening Facility, Harvard Medical School, 2010)
